Bioassay records as filed in PubChem.
An excerpt weighted towards active compounds, which were near 22% of everything screened.
Measles CPE – protection of cells from measles virus; AID 841; Measles virus-infected cells, CPE protection, absorbance; actives 1.5% (n = 140,000); protection (pct of control), % at 4 µM; in the data active = protection mostly above about 24%, no sharp cut-off; inactive = mostly below about 26%
CYP2C19 inh – human CYP2C19 inhibition; P33261; CYP2C19 Supersomes, luciferin-H EGE luminescence, 30 min; inhibition, % at 5 µM; actives 21% (n = 96,000); AID 778;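 active = CYP2C19 inhibition above a set limit at 5 µM in the primary screen, cut at about 50% in these data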
CYP2C19 activ – activators of human cytochrome P450 2C19; P33261; recombinant CYP2C19, luciferin-H EGE luminescence; stronger effect = higher value; 0 = fully inhibited enzyme, 1 = untreated enzyme; activation factor at 5 µM; 96,000 tested, under 10 active; AID 1025;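 active = activation factor of at least 2 at 5 µM in the primary screen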
CYP2C9 act – increases human cytochrome P450 2C9 activity; P11712; actives 1.4% (n = 96,000); recombinant CYP2C9, luciferin-H conversion, luminescence; stronger effect = higher value; factor 1 = untreated enzyme, 0 = blocked; AID 1024; activation factor at 5 µM;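 active = activation factor of 2 or more for CYP2C9 at a 5 µM dose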
Target sequence (P11712 whole entry, looked up): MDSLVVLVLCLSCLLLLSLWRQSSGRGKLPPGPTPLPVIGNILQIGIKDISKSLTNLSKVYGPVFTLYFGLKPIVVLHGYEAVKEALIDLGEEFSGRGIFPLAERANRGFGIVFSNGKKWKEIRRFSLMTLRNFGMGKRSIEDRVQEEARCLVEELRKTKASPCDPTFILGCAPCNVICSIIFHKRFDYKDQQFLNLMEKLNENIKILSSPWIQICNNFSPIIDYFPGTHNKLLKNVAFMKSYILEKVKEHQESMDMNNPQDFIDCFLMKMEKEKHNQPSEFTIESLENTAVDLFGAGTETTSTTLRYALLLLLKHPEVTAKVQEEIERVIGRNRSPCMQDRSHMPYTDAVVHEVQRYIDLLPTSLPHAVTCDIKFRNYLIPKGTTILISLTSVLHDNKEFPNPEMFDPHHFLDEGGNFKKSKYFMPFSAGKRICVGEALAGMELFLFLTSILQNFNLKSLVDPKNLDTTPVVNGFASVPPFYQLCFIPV
CYP2C9 inhib – human CYP2C9 inhibition; actives 20% (n = 96,000); P11712; inhibition, % at 5 µM; CYP2C9 Supersomes, luciferin-H conversion, luminescence; AID 777;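 active = blocking of liver enzyme CYP2C9 beyond about 50% at 5 µM, limit read from the data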
Of the large screens only hits and unclear results are named; the others gave an inactive call.

COc1ccc(CNc2oc(COc3ccccc3)nc2C#N)cc1	CYP2C19 inh 53, CYP2C9 inhib 66
COc1ccc(OC)c(S(=O)(=O)Nc2ccc(F)cc2)c1	CYP2C19 inh 51.7
Cc1ccc(C2C(C(=O)c3sc(C)nc3C)=C(O)C(=O)N2CCN2CCOCC2)o1 (configuration not stated)	none
O=c1cc(CSc2nnc(COc3ccccc3)o2)c2ccccc2[nH]1	none
CC1=C(C(=O)OCC(C)C)C(c2cc3c(cc2Br)OCO3)NC(=O)N1C (configuration not stated)	CYP2C19 inh 84, CYP2C9 inhib 72
COc1ccc(C(=O)Nn2c(SCC(=O)NCc3ccccc3)nc3ccccc3c2=O)cc1	CYP2C9 inhib 74
O=C1CC(c2ccncc2)c2cc3c(cc2N1)OCO3 (configuration not stated)	CYP2C9 inhib 68
O=[N+]([O-])c1cc(C(F)(F)F)ccc1NCCCCNS(=O)(=O)c1ccc(Cl)cc1	none (no result: CYP2C19 inh, CYP2C19 activ, CYP2C9 act, CYP2C9 inhib)
Cc1ccc(C2CC(c3cccs3)n3nc(N)nc3N2)cc1 (configuration not stated)	CYP2C19 inh 51
CCOc1cc(/C=N/NC(=O)c2cc(C)[nH]n2)ccc1OC(=O)c1ccc([N+](=O)[O-])cc1	none
CCOC(=O)C(=CNc1cc(C)nn1-c1ccccc1)C(=O)OCC	CYP2C9 inhib 63
Cc1cccc(N(C)C(=O)c2cc3cc4ccc(C)cc4nc3o2)c1	CYP2C19 inh 70
Cc1ccnc(N=Cc2c(O)ccc3oc4c(c23)CCCC4)c1	none (no result: CYP2C19 inh, CYP2C19 activ, CYP2C9 act, CYP2C9 inhib)
CCOc1ccccc1C(=O)Nc1cccc(-c2nnc(-c3ccccc3)o2)c1	none
C=CCNC(=O)C1CCN(c2nc(C)cc(-c3ccccc3)n2)CC1	CYP2C19 inh 82, CYP2C9 inhib 77
Cc1nc2sc(C(c3ccc(Cl)cc3)N3CCN(c4ccccc4F)CC3)c(O)n2n1 (configuration not stated)	CYP2C19 inh 67.3
Cc1nn(C)c(-c2n[nH]c(=S)n2Cc2ccco2)c1Cl	none (no result: CYP2C19 inh, CYP2C19 activ, CYP2C9 act, CYP2C9 inhib)
O=C(O)C1CCCCC1C(=O)Nc1ccccc1Nc1ccccc1 (configuration not stated)	CYP2C19 inh 56, CYP2C9 inhib 86
c1csc(-c2noc(COc3ccc4c(c3)CCCC4)n2)c1	none
CCc1ccc(S(=O)(=O)N2CC(=O)Nc3ccccc32)cc1	CYP2C19 inh 74
c1ccc(N2CCN(c3nc4cc5c(cc4s3)OCCO5)CC2)cc1	none
CC(=O)c1cccc(NC(=O)COC(=O)c2cccc(N3C(=O)c4ccccc4C3=O)c2)c1	none (no result: CYP2C19 inh, CYP2C19 activ, CYP2C9 act, CYP2C9 inhib)
CC1Oc2ccccc2N(CC(=O)Nc2ccc3c(c2)OCO3)C1=O (configuration not stated)	none
CC1CN(C(=O)c2ccccc2)c2ccccc2NC1=O (configuration not stated)	none (no result: CYP2C19 inh, CYP2C19 activ, CYP2C9 act, CYP2C9 inhib)
O=C(c1ccc(F)cc1)N1CCCCC(Sc2nnnn2-c2ccccc2)C1=O (configuration not stated)	CYP2C19 inh 72.7, CYP2C9 inhib 73.8
CCN(CC)c1nc(N)c2c(N)nc3c(c2c1C#N)CC(c1ccccc1)O3 (configuration not stated)	CYP2C19 inh 56, CYP2C9 inhib 82
COC(=O)CCCCCNc1ccc(C(=O)OC)cc1N	Measles CPE 30, CYP2C19 inh 84
Cc1ccc(-n2c(=O)c3sccc3n(Cc3cc(=O)n4ccccc4n3)c2=O)cc1	none (no result: CYP2C19 inh, CYP2C19 activ, CYP2C9 act, CYP2C9 inhib)
CCOC(=O)N1CCN(C(=O)/C=C/c2ccc3c(c2)OCO3)CC1	none (no result: CYP2C19 inh, CYP2C19 activ, CYP2C9 act, CYP2C9 inhib)
Brc1ccc(CNCc2cccs2)cc1	Measles CPE 19 (no result: CYP2C19 inh, CYP2C19 activ, CYP2C9 act, CYP2C9 inhib)
CCCCN(Cc1cc2cc(OC)ccc2[nH]c1=O)C(=O)c1ccccn1	none
NC(=O)c1sc2nc3c(c(-c4cccnc4)c2c1N)CCC3	none (no result: CYP2C19 inh, CYP2C19 activ, CYP2C9 act, CYP2C9 inhib)
CC1(C)Cc2c(C#N)c(NCCN3CCOCC3)nc(-c3ccco3)c2CO1	none
CCOC(=O)c1sc2nc(CC(=O)OC)nc(N3CCN(c4ccccn4)CC3)c2c1C	CYP2C19 inh 68, CYP2C9 inhib 85 (no result: Measles CPE)
CCOC(=O)c1cnc(-c2ccccc2)nc1Oc1ccccc1	none
Nc1cccc(-n2nncc2-c2ccc(Cl)cc2)c1	CYP2C19 inh 77
COc1cc(C(=O)Nc2ccc(-c3nnc(-c4ccco4)o3)cc2)cc(OC)c1OC	none
Cn1c(=O)cc(OCC(=O)NCCCN2CCN(c3cccc(Cl)c3)CC2)c2ccccc21	none
Cc1ccc(CNc2ccc3c(c2)OCO3)cc1	none
CCOc1ccc(NC(=O)CSc2nc3[nH]ncc3c(=O)n2-c2ccccc2OC)cc1	none (no result: CYP2C19 inh, CYP2C19 activ, CYP2C9 act, CYP2C9 inhib)
O=C(Nc1nnc(SCc2ccc(Cl)cc2)s1)C1CCCO1 (configuration not stated)	CYP2C9 inhib 73
Cc1ccc(NC(=S)NCC2CCCO2)c(OC(F)F)c1 (configuration not stated)	none (no result: CYP2C19 inh, CYP2C19 activ, CYP2C9 act, CYP2C9 inhib)
CC1CCCCN1C(=O)CSc1nnc(-c2ccc(Cl)s2)o1 (configuration not stated)	CYP2C19 inh 95, CYP2C9 inhib 56
CCCC(=O)Nc1c(C)n[nH]c1C	CYP2C9 inhib 62
COCCCN(C(=O)Nc1ccccc1)C(C)c1ccncc1 (configuration not stated)	CYP2C19 inh 76.9, CYP2C9 inhib 59.5
O=C(Nc1ccccc1)N1CCN(Cc2ccc3c(c2)OCO3)CC1	none
CCN(CC)C(=O)C(Cc1ccccc1)N1C(=O)c2ccccc2C1=O (configuration not stated)	CYP2C19 inh 67, CYP2C9 inhib 53
COc1ccc(-c2cn3nc4c(nc3n2)CCCC4)cc1	none
CCC(=O)N=c1sc2cc([N+](=O)[O-])ccc2n1CCOC	none (no result: CYP2C19 inh, CYP2C19 activ, CYP2C9 act, CYP2C9 inhib)
Cc1ccc(NC(=O)CCC(=O)c2cccs2)cc1	CYP2C19 inh 82
O=c1[nH][nH]c(-c2ccccc2)c1C=Nc1cccc(Cl)c1	CYP2C19 inh 52.8
COC(=O)c1ccc(N(C(=O)c2ccco2)C(C(=O)NC2CCCC2)c2ccco2)cc1 (configuration not stated)	none (no result: CYP2C19 inh, CYP2C19 activ, CYP2C9 act, CYP2C9 inhib)
O=C(O)c1cccc(NC(=S)NC(=O)C(c2ccccc2)c2ccccc2)c1	CYP2C9 inhib 82
